This is a sample that favours compounds with a hit; in the whole collection about 7.5% have one here.
Luc counter – Counterscreen for Luciferase (Kinase-Glo TM) Inhibition; Luciferin 4-monooxygenase (Photuris pensylvanica), Q27757; Kinase-Glo luciferase, ATP luminescence, 8 min; Potency, µM (highest dose often 38.3 µM), most hits filed as inhibitors; 200,000 tested, 0.28% active; AID 1379, 2008; also: nearly all actives have a fitted effect of over 60% in size
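Inhibition of Kinase-Glo luciferase light generation was assessed at 10 uM ATP in pH 7.2 imidazole buffer, with luminescence measured after eight minutes at ambient temperature.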
SMN2 splice enh – qHTS Assay for Enhancers of SMN2 Splice Variant Expression; HEK293 SMN2-luciferase splicing reporter, luminescence, 30-36 h; Potency, µM (titrated, usually from 46.1 µM), usual class: activators; 210,000 tested, 2.8% active; also: nearly all actives have a fitted effect of over 55% in size
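HEK293 cells carry an SMN2 minigene-luciferase reporter in which exon 7 inclusion puts luciferase in frame. Cells were seeded at 2000 cells/well, attached for 10-12 hours, then exposed to compounds for 30-36 hours at 37C before ONE-Glo luminescence.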
Rab9 prom act – qHTS Assay for Rab9 Promoter Activators | Huh7 Rab9 promoter-luciferase reporter, luminescence, 24 h | Potency, µM (top dose mostly 9.22 µM), hits mostly activators | 320,000 tested, 2.8% active | AID 485297, 2010; also: nearly all actives have a fitted effect of over 60% in size
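Luciferase signal after 10 min detection reagent at ambient indicates Rab9 promoter upregulation; stably transfected Huh7 cells were treated 24 h with compound in DMSO at 37 °C, 5% CO2.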
NPC1 prom act – qHTS Assay for NPC1 Promoter Activators | 320,000 tested, 2.4% active | AID 485313, 2010 | Huh7 NPC1 promoter luciferase reporter, 24 h | Potency, µM (series often up to 9.22 µM), hits mostly activators; also: nearly all actives have a fitted effect of over 60% in size
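Luciferase expression driven by the NPC1 promoter was measured in stably transfected Huh7 cells after a 24 h compound incubation, using a luciferase reagent and a luminescence read.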
ELG1 genotox – qHTS screen for small molecules that induce genotoxicity in human embryonic kidney (HEK293T) cells expressing luciferase-tagged ELG1 | HEK293T ELG1-luciferase reporter, luminescence, 16 h | AID 504466, 2011 | 330,000 tested, 1.3% active | Potency, µM (series often up to 46 µM), hits mostly activators; also: nearly all actives have a fitted effect of over 60% in size
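Step 1: seed 2,000 HEK293T ELG1-luciferase cells per well. Step 2: add compound or DMSO, incubate 16 hr at 37 °C. Step 3: ONE-Glo, 30 min at room temperature, read luminescence.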
FLuc modulator – qHTS profiling assay for firefly luciferase inhibitor/activator using purifed enzyme and Km concentrations of substrates (counterscreen for miR-21 project). Luciferin 4-monooxygenase (Photinus pyralis), P08659. purified FLuc, Km substrates, luminescence inhibition. Potency, µM (series often up to 57.5 µM), most hits filed as inhibitors. 360,000 tested, 6.9% active. AID 588342, 2011; also: nearly all actives have a fitted effect of over 55% in size
Target sequence (P08659 whole entry, looked up): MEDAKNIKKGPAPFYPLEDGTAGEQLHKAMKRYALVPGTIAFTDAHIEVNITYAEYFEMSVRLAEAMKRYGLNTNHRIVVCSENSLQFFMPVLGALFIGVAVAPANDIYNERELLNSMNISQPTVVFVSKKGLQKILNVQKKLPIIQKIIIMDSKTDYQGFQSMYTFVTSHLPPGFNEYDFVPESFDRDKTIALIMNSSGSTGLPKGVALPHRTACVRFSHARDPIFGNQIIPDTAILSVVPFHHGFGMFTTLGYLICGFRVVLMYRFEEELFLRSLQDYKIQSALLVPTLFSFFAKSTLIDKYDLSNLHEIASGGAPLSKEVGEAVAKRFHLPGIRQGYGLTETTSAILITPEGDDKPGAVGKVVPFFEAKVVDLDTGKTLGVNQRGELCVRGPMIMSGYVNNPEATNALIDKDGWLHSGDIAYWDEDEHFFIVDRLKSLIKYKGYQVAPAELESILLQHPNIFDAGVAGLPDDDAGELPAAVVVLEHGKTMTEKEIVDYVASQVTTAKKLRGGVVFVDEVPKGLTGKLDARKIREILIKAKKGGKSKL
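Purified P. pyralis luciferase, 10 nM final, with Km-level 10 uM D-luciferin and 10 uM ATP in 50 mM Tris acetate pH 7.5, 10 mM Mg acetate, 0.01% Tween-20, 0.05% BSA; 6-point qHTS titration about 60 µM downward; luminescence read.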
A number is an active result; – = inactive; ? = inconclusive; · = no result shown; [ ] = dose if it differs, or a comment. Calls follow the shape of the dose curve; as a rule, active = well fitted curve in the direction sought with a large enough effect; inconclusive = small, poorly fitted or top-dose-only effect, or another doubt; inactive = no such curve, though single readings can be large; an effect the other way counts as inactive or inconclusive.

SMILES	Luc counter	SMN2 splice enh	Rab9 prom act	NPC1 prom act	ELG1 genotox	FLuc modulator
CC1(C)Cc2ccccc2C(N/N=C/c2ccc([N+](=O)[O-])cc2)=N1	–	–	–	–	–	–
O=C(CNC(=S)NC(=O)C1CCCCC1)c1ccccc1	–	?	?	–	?	12µM
COc1ccc(C(=O)C2CCCN(Cc3ccc(Sc4nncn4C)o3)C2)cc1F (stereo not given)	–	–	–	–	–	–
CC(C)COc1ccc(C(=O)Nc2onc3c2CCCC3)cc1	·	–	·	·	·	0.338µM
CCc1ccc(NS(=O)(=O)c2ccc3[nH]cc(C(=O)N4CCc5ccccc54)c(=O)c3c2)cc1	–	?	–	–	?	21.3µM
O=C(CSc1nc(-c2ccccc2)[nH]c1-c1ccccc1)Nc1ccc2c(c1)OCO2	·	–	·	·	·	–
CCCC(C)NC(=O)COc1ccc(Sc2ccc(OCC(=O)NC(C)CCC)cc2)cc1 (stereo not given)	–	–	–	–	–	–
CCCCNc1cc(F)nc(N)n1	–	–	–	–	–	–
COc1ccccc1CN1CCC2(CC1)CCN(C(=O)c1csnn1)CC2	–	–	·	·	·	·
CCOC(=O)C1CCN(C(=O)C2CCN(c3nnc(-n4cccc4)s3)CC2)CC1	·	·	–	–	–[9.26 µM]	–
COc1ccc(-c2cnc3n2CCCCC3)cc1	·	·	–	–	–	–
CCOC(=O)c1sc(-c2ccc(OC)cc2)cc1NC(C)=O	–	15.8µM	–	–	–	–
O=C(N/N=C/c1ccc2cccc(OCc3ccccc3)c2n1)c1ccc(Br)cc1	–	–	–	–	–	2.69µM
CCN(c1ccc(NC(=O)COC(=O)c2cc3ccccc3oc2=O)cc1)C(C)C	–	–	–	–	–	?
O=c1cc(-c2ccc3c(c2)OCCO3)oc2ccc(Cl)cc12	–	2.5µM	0.45µM	0.63µM	2.9µM	0.38µM
O=C(Nc1nc2ccsc2c(=O)s1)c1ccc(F)cc1	·	·	0.282µM	0.398µM	?	0.536µM
CCOC(=O)c1c(C)[nH]c(/C(C)=N/O)c1C	–	–	–	–	–	–
CC(C)Cc1csc(NC(=O)c2ccc(Cl)cc2)c1C(=O)O	–	20µM	–	–	–	?
O=C(Cn1c(=O)sc2ccccc21)NCc1ccccn1	–	11µM	–	–	18µM	?
CCn1c(/N=C/c2ccccc2NS(=O)(=O)c2ccc(C)cc2)nc2ccccc21	–	–	–	–	–	–
CCN(CC)c1ccc(C(=S)NC2CCCCC2)cc1	–	?	–	–	?	15µM
Cc1ccc(C(=O)N/N=C/c2cc(Br)ccc2O)cn1	·	·	–	–	–	13µM
COc1ccc(NC(=O)Nc2nnc(N3CCCCC3C)s2)cc1OC (stereo not given)	–	–	–	–	–	17µM
COc1cccc(/C=N/NC(=S)Nc2cccc(S(=O)(=O)N(C)C)c2)c1	·	·	–	–	–	?
CCC(CC)C(=O)Nc1nnc(S(=O)(=O)N(C)c2cc(C)cc(C)c2)s1	·	·	·	·	·	–
SMILES	Luc counter	SMN2 splice enh	Rab9 prom act	NPC1 prom act	ELG1 genotox	FLuc modulator
COc1ccc(C(=O)Nc2cccc(C(=O)O)c2)cc1S(=O)(=O)N1CCCC1	·	·	?	?	–	10.7µM
COc1ccccc1N1CCN(S(=O)(=O)c2c(C)sc3ncn(CC(=O)Nc4ccc(C)cc4Br)c(=O)c23)CC1	·	–	·	·	·	–
Cc1ccc(C(=O)NC(=S)NNC(=O)c2ccccc2O)cc1	·	·	–	–	–	?
CC(=O)c1cnc2cc(-c3ccc(C)cc3)nn2c1C	–	11.2µM	3.55µM	?	7.31µM	3.38µM
COc1ccccc1OCC(=O)N/N=C/c1cccc2cccnc12	·	·	–	–	–	–
COc1ccc(CNC(=O)c2cc(-c3ccccc3OC)on2)cc1	–	–	–	–	–	17µM
Cc1cc2[nH]c(=O)cc(-c3ccccc3)n2n1	·	·	?	?	?	9.5µM
COc1ccc(/C=N/n2c(SC)nnc2-c2ccccc2)c(OC)c1OC	–	14.1µM	–	–	–	–
CCN1CCCC1Cn1c(-c2ccccc2)nc2c(N3CCOCC3)nc(C)nc21 (stereo not given)	–	–	·	·	·	·
Cc1ccccc1/C=N/Nc1ccc(Cl)nn1	–	–	–	–	–	–
COc1ccc(OCc2cc(C(=O)NC3CCOC(C)(C)C3)no2)c2ccccc12 (stereo not given)	·	·	3.5µM	2.8µM	?	8.5µM
CC(=O)c1c(C)[nH]c(C(=O)Nc2cccc(C(F)(F)F)c2)c1C	·	·	–	–	–	?
Clc1ccc(-c2noc(CN3CCCC3)n2)cc1	–	?	?	?	10µM	19µM
COc1ccc(S(=O)(=O)Nc2cc(C)ccn2)cc1	–	–	–	–	–	–
COc1cccc(-c2ncc3ccccc3c2COC(=O)CCCC(=O)O)c1	·	·	–	–	–	–
O=[N+]([O-])c1cc(-c2nc(-c3ccco3)no2)ccc1NCc1ccccc1	·	·	·	·	·	15.1µM
COC(=O)[C@@]1(Cc2ccccc2)[C@H]2c3cc(C(=O)N4CCCC4)n(Cc4ccc(OC)c(OC)c4)c3C[C@H]2CN1C(=O)c1ccccc1	–	–	·	·	·	·
N#CN1CCC(NS(=O)(=O)c2ccc(C(F)(F)F)cc2)C1 (stereo not given)	·	·	–	–	–	–
O=C(O)c1ccc(N/N=C/c2ccc(-c3ccc(Br)cc3)o2)cc1	·	·	–	–	?	2.4µM
Cc1c(NC(=S)NC(=O)c2sc3ccccc3c2Cl)cccc1C(=O)O	–	3.98µM	?	?	?	0.757µM
Cc1c(-c2cccc(NC(=O)Nc3ccc(Cl)cc3)c2)nc2ncccn12	·	·	·	·	·	10.7µM
COc1ccc(/C=N/NC(=O)c2sc3nc(C)cc(C)c3c2N)cc1	·	·	–	–	–	9.53µM
CC(C)c1cc(-c2nc(-c3ccccc3)no2)n[nH]1	·	·	·	·	·	1.69µM
CCCCn1cnc2c(SC)ncnc21	–[7.66 µM]	–[9.22 µM]	·	·	·	·
O=C(Nc1cc2ccc(O)cc2oc1=O)c1ccccc1	·	·	·	·	·	5.4µM
C(=N\Nc1nncc2ccccc12)/c1ccccc1	·	·	1.4µM	1.1µM	?	0.54µM
O=C1S/C(=C\C=C\c2ccco2)C(=O)N1c1ccc(O)cc1	–	–	?	–	?	15.1µM

Compound activity: PubChem BioAssay, National Center for Advancing Translational Sciences (NCATS)
